Assay [1] can be described thus: qHTS Assay for Lipid Storage Modulators (AID 1519; calls by dose curve; as to activity change, negative = inhibition: % is scaled to controls: 0 for no effect and ±100 for the full control effect). To be noted: Drosophila S3 cells, BODIPY lipid droplet/cell ratio, laser cytometry, cells loaded with oleic acid. The method, boiled down:
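Cells seeded at 5,000 per well were treated with compounds over a concentration series and loaded with oleic acid (400 uM, as added). Lipid droplet fluorescence (488 nm excitation, 500-530 nm channel) was read by laser-scanning cytometry and normalized to 20 uM Triacsin C.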

In assay [2] the target is alpha-glucosidase (Oryza sativa, rice) (UniProt Q653V4). Nature of the assay: Counterscreen for Glucocerebrosidase Inhibitors: qHTS Assay for Rice alpha-Glucosidase at pH 5.0 (AID 997).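 Also: 0% = full activity with enzyme and -100% = basal without enzyme.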 To be noted: rice alpha-glucosidase enzyme activity; series mostly up to 76.9 µM. The method, boiled down: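 Rice alpha-glucosidase (4 nM final) with 400 uM 4-methylumbelliferyl-alpha-D-glucopyranoside in citrate buffer pH 5.0, 20 min at room temperature, stopped at pH 10; fluorescence 365/440 nm, compounds 0.7 nM–77 uM, AC50 from Hill fits.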

A short description of assay [3]: Validation of Assay for Modulators of Lamin A Splicing (AID 1459; active = well fitted curve in the direction sought with a large enough effect in the signal ratio; the % refers to the signal ratio;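 also: cells exposed to compound for two days before reading; 0% is about no effect; ratio rise marks activators and ratio drop marks inhibitors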). To be noted: Lamin A splicing dual RFP/GFP fluorescence reporter; series mostly up to 9.22 µM. The method, boiled down:
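Readout: ratio of GFP (500-530 nm) to RFP (575-640 nm) total object intensity by 488 nm laser-scanning cytometry after 48 hrs. Cells were HeLa S3 clones carrying lamin A-EGFP minigene plus DsRed2 viability reporter; vehicle 0.5% DMSO final.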

For assay [4], the target named is DNA repair nuclease/redox regulator APEX1 (Homo sapiens) (UniProt P27695). In words: qHTS Validation Assay for Inhibitors of the Human Apurinic/apyrimidinic Endonuclease 1 (APE1) (AID 1705;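 also: TAMRA fluorescence gain over two minutes as APE1 cuts a quenched THF abasic duplex; % is scaled to controls: 0 for no effect and ±100 for the full control effect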). The settings on record: purified APE1 endonuclease activity, fluorescence, titration; series mostly up to 57.1 µM. In short, it runs like this:
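Read-out: TAMRA fluorescence (525 nm ex, 598 nm em) from cleavage of a quenched THF abasic-site duplex, 50 nM final; activity taken as intensity change between third and first of three reads 60 s apart.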
For orientation: qHTS replaces the single test concentration by a dilution series.

The nature of assay [5]: Counterscreen for APE1 Inhibitors: Fluorescent Dye Displacement Validation Assay (AID 1707).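 Also: plate controls were ThO with dsDNA and no compound for no effect and ThO without dsDNA for full effect.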 The settings on record: fluorescent dye displacement from DNA; series mostly up to 57.1 µM. In short, it runs like this: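 Thiazole Orange (250 nM) bound to 50 nM TAMRA-labelled dsDNA with tetrahydrofuran abasic site; displacement by DNA-binding compounds lowers fluorescence. Buffer 50 mM Tris-HCl pH 7.5, 50 mM NaCl, 2 mM MgCl2, 0.01% Tween-20; endpoint read at 480/540 nm.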

Assay [6] deals with Endonuclease 4 (Escherichia coli (strain K12)) (UniProt P0A6C1). In words: Counterscreen for APE1 Inhibitors: qHTS Validation Assay for Inhibitors of Endonuclease IV (AID 1708). Also: % is scaled to controls: 0 for no effect and ±100 for the full control effect. The settings on record: E. coli endonuclease IV, DNA cleavage fluorescence; series mostly up to 57.1 µM. The method, boiled down:
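Enzymatic AP-site incision assay using a double-stranded THF substrate labelled with TAMRA and BHQ-2; released fluorescence signals activity. Enzyme 2 nM, substrate 50 nM, 15 min compound preincubation.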
Background: The purpose of a counterscreen is to sort out artefacts and off-target activity.

The nature of assay [7]: qHTS for differential inhibitors of proliferation of Plasmodium falciparum line 7G8 (AID 1815).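 Also: parasite growth measured after three days of incubation.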 Also: potency is read from the fitted curve at half-maximal effect.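 As to activity change, negative = inhibition: plate controls were vehicle wells for no effect and reference inhibitor wells for full effect.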 To be noted: Plasmodium falciparum 7G8 proliferation inhibition; series mostly up to 28.7 µM.
Assay [8] in a line: qHTS for differential inhibitors of proliferation of Plasmodium falciparum line GB4 (AID 1816).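 Also: parasite growth measured after 72 h incubation.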 Also: potency is read from the fitted curve at half-maximal effect.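 As to activity change, negative = inhibition: 0% = vehicle DMSO and -100% = reference inhibitor.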 The settings on record: Potency: Plasmodium falciparum GB4 proliferation inhibition; series mostly up to 28.7 µM.
A short description of assay [9]: Cell Viability - LYMP1-002 - Assay at 24 hr (AID 993). Also: % is scaled to controls: 0 for no effect and ±100 for the full control effect. To be noted: LYMP1-002 lymphoblastoid cells viability; series mostly up to 92.2 µM. The method, boiled down:
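Human lymphoblastoid LYMP1-002 cells, 2500/well in complete medium, were treated with compounds for 24 h at 37 C; intracellular ATP was read by CellTiter-Glo luminescence. AC50 values came from Hill-equation fits of qHTS concentration-response data.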

The nature of assay [10]: Cell Viability - LYMP1-002 - Assay at 40 hr (AID 994).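 Also: 0% = DMSO only and full inhibition = 92 µM tetraoctylammonium bromide; nearly all actives have a fitted effect of over 60% in size.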 The settings on record: LYMP1-002 lymphoblastoid cell viability; series mostly up to 92.2 µM. The method, boiled down:
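Human lymphoblastoid cells, 2500/well in complete medium, were preincubated 5 hr at 37 C, then exposed to compounds for 40 hr at 37 C. Intracellular ATP was read by CellTiter-Glo luminescence after 30 min at room temperature; AC50 from Hill-equation fits.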

Setting [11] is: measured here: cell count channel max response.
Where [12] appears, read: measured here: lipid channel max response.

Experimental findings from PubChem BioAssay (NCATS) are described below.

Several values for one entry are separate records, joined by “and”; a condition that tells them apart may be missing. Equal entries are not always repeated. Results filed as inconclusive are left out. Activity calls are given as the source filed them. Unless noted, calls follow the shape of the dose curve; as a rule, active = well fitted curve in the direction sought with a large enough effect; inconclusive = small, poorly fitted or top-dose-only effect, or another doubt; inactive = no such curve, though single readings can be large; an effect the other way counts as inactive or inconclusive.

DNA repair nuclease/redox regulator APEX1 (Homo sapiens), sequence (P27695 whole entry, looked up): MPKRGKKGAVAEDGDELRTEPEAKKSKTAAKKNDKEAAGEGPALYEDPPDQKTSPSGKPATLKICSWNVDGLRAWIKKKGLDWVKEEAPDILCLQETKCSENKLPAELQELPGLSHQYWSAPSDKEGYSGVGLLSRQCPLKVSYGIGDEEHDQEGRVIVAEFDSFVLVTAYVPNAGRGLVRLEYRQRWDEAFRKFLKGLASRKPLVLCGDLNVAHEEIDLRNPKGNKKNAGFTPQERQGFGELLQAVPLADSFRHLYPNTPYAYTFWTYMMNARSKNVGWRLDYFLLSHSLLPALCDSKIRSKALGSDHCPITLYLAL

With `O=C(O)c1cn(-c2ccc(F)cc2)c2cc(N3CCNCC3)c(F)cc2c1=O`, the activity change, negative = inhibition in assay [1] (at 57.5 µM (top of the series)) is 4.61% (inactive). Also, the max response was found to be 14.8% in assay [1] (setting [11]) and 20.1% in assay [1] (setting [12]).

`Nc1nc(OCc2ccccc2)c2[nH]cnc2n1`: the outcome in assay [2], in assay [3] and in [6] was inactive. Besides, the Potency result in assay [4], in assay [5], in [7] and in [8] was “inactive” throughout.

For `CC1(C)C(=O)N(CCN2CCC(C(=O)c3ccc(F)cc3)CC2)c2ccccc21`, the outcome in [2] and in assay [3] was inactive. Also, the Potency entry in [4] and in [5] was “inactive” each time. For the same compound, the Potency in assay [7] was 6.31 µM (active); in assay [8], 12.6 µM (active).

Regarding `CCC1=C(C)CN(C(=O)NCCc2ccc(S(=O)(=O)NC(=O)NC3CCC(C)CC3)cc2)C1=O` (configuration not stated), the activity change, negative = inhibition in assay [1] (at 25.7 µM (top of the series)) was -0.769% (inactive). In addition, the max response was -5.01% in assay [1] (setting [11]) and -5.89% in assay [1] (setting [12]).

Consider `Oc1ccc(OCc2ccccc2)cc1`, for which, in assay [1] (at 25.7 µM (top of the series)), the activity change, negative = inhibition is -0.0547% (inactive). Moreover, the results for the max response in assay [1] (setting [11]) and in assay [1] (setting [12]) were -20% and -20.9%, respectively.

As for `CC1(C)NC(=O)N(c2ccc([N+](=O)[O-])c(C(F)(F)F)c2)C1=O`, the compound was classed as inactive in assay [2], in assay [3] and in assay [6]. Further, the activity change, negative = inhibition in [1] (at 57.5 µM (top of the series)) was -13.9% (inactive) and -13.7% (inactive). The max response is -10.4% and -26.6% in [1] (setting [11]); -19.8% and -35.1% in assay [1] (setting [12]). In addition, the Potency result in [4], in assay [5], in assay [7] and in assay [8] was “inactive” in each case.

As to `COc1cc2nc(N3CCN(C(=O)C4CCCO4)CC3)nc(N)c2cc1OC` (configuration not stated), the result in assay [3] was inactive. In addition, the activity change, negative = inhibition in [1] (at 57.5 µM (top of the series)) is 0.288% (inactive). Also, the max response is -1.5% in assay [1] (setting [11]) and -3.7% in assay [1] (setting [12]). Also, the Potency entry in [4] and in assay [5] was “inactive” in each case.

Take `Nc1nc(Cl)nc2c1ncn2[C@H]1C[C@H](O)[C@@H](CO)O1`: in [1] (at 57.5 µM (top of the series)), the activity change, negative = inhibition is -3.99% (inactive). Besides, the max response is -0.0923% in assay [1] (setting [11]) and -3.39% in [1] (setting [12]).

For `Cc1nc2n(c(=O)c1CCN1CCC(c3noc4cc(F)ccc34)CC1)CCCC2`, the call in assay [2], in assay [3] and in assay [6] was inactive. In addition, the results for the activity change, negative = inhibition in assay [1] (at 25.7 µM (top of the series)) and in assay [1] (at 57.5 µM (top of the series)) were -3.92% (inactive) and 0.755% (inactive), respectively. Moreover, the max response is -8.38% and -35% in assay [1] (setting [11]); -11.2% and -35% in assay [1] (setting [12]). Also, the Potency entry in assay [4] and in [5] was “inactive” in each case.

For the compound `Cc1ccc(S(=O)(=O)NC(=O)NN2CC3CCCC3C2)cc1` (configuration not stated), the activity change, negative = inhibition in assay [1] (at 57.5 µM (top of the series)) is 1.76% (inactive) and 2.62% (inactive). Further, the max response in assay [1] (setting [11]) was 7.98% and 20.6%; in assay [1] (setting [12]), 13.4% and 23.5%.

With `CN(C)CCc1c[nH]c2ccc(Cn3cncn3)cc12`, the activity change, negative = inhibition in [1] (at 57.5 µM (top of the series)) was 3.43% (inactive). Also, the values for the max response in [1] (setting [11]) and in [1] (setting [12]) were 14.1% and 22%, respectively.

For the compound `CCOc1cc(CC(=O)N[C@@H](CC(C)C)c2ccccc2N2CCCCC2)ccc1C(=O)O`, the activity change, negative = inhibition in assay [1] (at 25.7 µM (top of the series)) is 0.216% (inactive). Besides, the max response in [1] (setting [11]) is -5.3%; in [1] (setting [12]), -9.52%.

As for `O=C1c2c(O)cc(O)cc2OC(c2ccc(O)c(O)c2)C1O` (configuration not stated), the call in [3] and in assay [6] was inactive. In addition, the activity change, negative = inhibition in assay [1] (at 57.5 µM (top of the series)) is 0.956% (inactive). Moreover, the max response amounted to 37.7% in [1] (setting [11]) and 36.5% in [1] (setting [12]). In addition, the Potency entry in assay [4] and in [5] was “inactive” throughout. Moreover, in assay [8], the Potency was 15.8 µM (active).

Turning to `CCCOc1ccc2nc(NC(=O)OC)[nH]c2c1`, the activity change, negative = inhibition in assay [1] (at 57.5 µM (top of the series)) is 5.26% (inactive). The max response in assay [1] (setting [11]) was found to be 3.19%; in assay [1] (setting [12]), 11.6%.

Consider `C[C@H](Cc1ccc(O)c(O)c1)[C@@H](C)Cc1ccc(O)c(O)c1`, for which the compound was classed as inactive in [2], in assay [3] and in assay [6]. Also, the Potency entry in assay [4] is “inactive”. In addition, the Potency was 3.98 µM (active) in assay [7] and 5.01 µM (active) in assay [8].

For the compound `CC1Cc2ccccc2N1NC(=O)c1ccc(Cl)c(S(N)(=O)=O)c1` (configuration not stated), the activity change, negative = inhibition in assay [1] (at 57.5 µM (top of the series)) is 7.15% (inactive). For the same compound, the max response in assay [1] (setting [11]) was determined as 9.62%; in assay [1] (setting [12]) it was 23.5%.

Take `Cc1cc(O)c2c(c1)C(=O)c1cc(O)cc(O)c1C2=O`: the Potency result in assay [9] and in assay [10] was “inactive” in each case. In addition, the result in assay [2], in [3] and in assay [6] was inactive. Moreover, in [1] (at 57.5 µM (top of the series)), the activity change, negative = inhibition is -0.138% (inactive) and 5.28% (inactive). The max response in [1] (setting [11]) is 55.1% and -15.9%; in assay [1] (setting [12]), 55.2% and -8.66%.

As for `CCc1nc(N)nc(N)c1-c1ccc(Cl)cc1`, the Potency entry in assay [9] was “inactive”. The results for the activity change, negative = inhibition in assay [1] (at 25.7 µM (top of the series)) and in assay [1] (at 57.5 µM (top of the series)) were -2.49% (inactive) and 9.2% (inactive), respectively. Moreover, the max response was -6.7% and 7.93% in assay [1] (setting [11]); -10.2% and 22.1% in [1] (setting [12]).
